Experimental data reported in PubChem BioAssay AID1159580 (chemical genetic matrix, 2015).
Values joined by “and” are separate entries in the source; they are usually repeats but may differ in a detail not shown here. Equal entries are not always repeated. Among all 5,500 compounds or so, about 2,000 (36%) were called active. Roughly 18% stayed inconclusive and do not appear here. Rule as the data show it: active = normalized growth mostly below about 0.91 (no sharp cut-off); inconclusive = no clear call, values can overlap the other calls; inactive = mostly above about 0.92. The list shows a part of the results.

Experiment: chemical genetic growth profiling, strain panel (AID 1159580);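 also: tested at 20 µM; growth read once vehicle control cultures reached saturation at 30 °C; 1 = growth at the plate median or of vehicle wells; lower values mean less growth of the strain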
Conditions: S. cerevisiae deletion strains, growth OD

Measured: normalized growth

Cc1onc(-c2c(Cl)cccc2Cl)c1C(=O)N[C@@H]1C(=O)N2[C@@H]1SC(C)(C)[C@@H]2C(=O)O
inactive: locus YAL013W, strain DEP1, stronger effect = lower value 1.02 | locus YAL021C, strain ccr4, stronger effect = lower value 0.969 | locus YAL026C, strain drs2, stronger effect = lower value 1.02 | locus YAL030W, strain snc1, stronger effect = lower value 0.994 | locus YBL061C, strain skt5, stronger effect = lower value 0.991 | locus YBR009C, strain hhf1, stronger effect = lower value 1 | locus YBR021W, strain FUR4, stronger effect = lower value 1.03 | locus YBR023C, strain chs3, stronger effect = lower value 0.986 | locus YBR171W, strain sec66, stronger effect = lower value 0.993 | locus YBR229C, strain ROT2, stronger effect = lower value 1.01 | locus YBR231C, strain swc5, stronger effect = lower value 0.963 | locus YBR279W, strain paf1, stronger effect = lower value 0.993 | locus YCL011C, strain gbp2, stronger effect = lower value 1.01 | locus YCL016C, strain dcc1, stronger effect = lower value 1.03 | locus YCL029C, strain bik1, stronger effect = lower value 0.996 | locus YCL069W, strain vba3, stronger effect = lower value 0.995 | locus YCR088W, strain abp1, stronger effect = lower value 0.975 | locus YDL005C, strain med2, stronger effect = lower value 0.995 | locus YDL035C, strain GPR1, stronger effect = lower value 1.04 | locus YDL040C, strain nat1, stronger effect = lower value 0.988 | locus YDL074C, strain BRE1, stronger effect = lower value 1.01 | locus YDL101C, strain DUN1, stronger effect = lower value 1.01 | locus YDL134C, strain PPH21, stronger effect = lower value 1.05 | locus YDL185W, strain tfp1, stronger effect = lower value 0.991 | locus YDL192W, strain arf1, stronger effect = lower value 0.993 | locus YDR001C, strain nth1, stronger effect = lower value 0.97 | locus YDR069C, strain doa4, stronger effect = lower value 0.991 | locus YDR101C, strain arx1, stronger effect = lower value 0.994 | locus YDR137W, strain rgp1, stronger effect = lower value 0.991 | locus YDR150W, strain NUM1, stronger effect = lower value 1.02 | locus YDR159W, strain sac3, stronger effect = lower value 0.975 | locus YDR162C, strain NBP2, stronger effect = lower value 1.02 | locus YDR195W, strain ref2 0.889 | locus YDR297W, strain sur2, stronger effect = lower value 0.973 | locus YDR318W, strain mcm21, stronger effect = lower value 0.995 | locus YDR334W, strain swr1, stronger effect = lower value 0.948 | locus YDR335W, strain msn5, stronger effect = lower value 0.967 | locus YDR388W, stronger effect = lower value 1 | locus YDR392W, strain spt3, stronger effect = lower value 1.12 | locus YDR502C, strain sam2, stronger effect = lower value 0.996 | locus YEL003W, strain gim4, stronger effect = lower value 0.973 | locus YEL037C, strain rad23, stronger effect = lower value 0.995 | locus YEL061C, strain CIN8 (second series), stronger effect = lower value 0.971 | locus YEL061C, strain CIN8, stronger effect = lower value 1.01 | locus YER015W, strain faa2, stronger effect = lower value 0.991 | locus YER016W, strain bim1, stronger effect = lower value 0.997 | locus YER110C, stronger effect = lower value 0.992 | locus YER111C, strain swi4, stronger effect = lower value 0.998 | locus YER155C, strain BEM2 (second series), stronger effect = lower value 0.973 | locus YER155C, strain BEM2, stronger effect = lower value 1.01 | locus YER167W, strain BCK2, stronger effect = lower value 1.02 | locus YFR010W, strain ubp6, stronger effect = lower value 0.97 | locus YGL078C, strain dbp3, stronger effect = lower value 1 | locus YGL086W, strain mad1, stronger effect = lower value 1.01 | locus YGL167C, strain pmr1, stronger effect = lower value 0.976 | locus YGL173C, strain kem1, stronger effect = lower value 0.961 | locus YGL227W, strain vid30, stronger effect = lower value 0.981 | locus YGL240W, strain doc1, stronger effect = lower value 0.951 | locus YGL248W, strain PDE1, stronger effect = lower value 1.01 | locus YGL253W, strain hxk2, stronger effect = lower value 1.02 | locus YGR078C, strain PAC10, stronger effect = lower value 1.01 | locus YGR135W, strain pre9, stronger effect = lower value 0.976 | locus YGR229C, strain SMI1, stronger effect = lower value 1.02 | locus YGR252W, strain gcn5, stronger effect = lower value 0.946 | locus YHR013C, strain ard1, stronger effect = lower value 1.02 | locus YHR027C, strain rpn1, stronger effect = lower value 0.997 | locus YHR030C, strain SLT2, stronger effect = lower value 1.01 and 1.06 | locus YHR079C, strain IRE1 (second series), stronger effect = lower value 0.989 | locus YHR079C, strain IRE1, stronger effect = lower value 1.02 | locus YHR094C, strain hxt1, stronger effect = lower value 0.994 | locus YHR129C, strain ARP1, stronger effect = lower value 1.02 | locus YHR142W, strain chs7, stronger effect = lower value 1.02 | locus YHR200W, strain rpn10, stronger effect = lower value 0.991 | locus YIL066C, strain RNR3, stronger effect = lower value 1.02 | locus YIL073C, strain SPO22, stronger effect = lower value 0.988 | locus YIL125W, strain kgd1, stronger effect = lower value 0.998 | locus YIR030C, strain dcg1, stronger effect = lower value 1.01 | locus YJL092W, strain hpr5, stronger effect = lower value 0.99 | locus YJL095W, strain BCK1 (second series), stronger effect = lower value 0.983 | locus YJL095W, strain BCK1, stronger effect = lower value 1 and 1.04 | locus YJL115W, strain asf1, stronger effect = lower value 0.979 | locus YJL129C, strain trk1, stronger effect = lower value 0.972 | locus YJL134W, strain LCB3, stronger effect = lower value 1.01 | locus YJL154C, strain vps35, stronger effect = lower value 0.978 | locus YJL164C, strain tpk1, stronger effect = lower value 1.02 | locus YJL166W, strain qcr8, stronger effect = lower value 0.957 | locus YJL168C, strain set2, stronger effect = lower value 0.988 | locus YJL187C, strain SWE1 (second series), stronger effect = lower value 1.01 | locus YJL187C, strain SWE1, stronger effect = lower value 0.987 | locus YJR043C, strain POL32, stronger effect = lower value 1.04
